Measured values taken from PubChem BioAssay (EPA / NIEHS).
Results filed as inconclusive are left out. Activity calls are given as the source filed them. The calls were made as follows, unless noted: active = hit-call score of the fitted dose curve at least 0.9, where 1 is the maximum; inactive = score below 0.9.

Experiments:
[1] = read-out: solute carrier (SLC22A1), SLC22A1 (gene 6580); experiment: LTEA_HepaRG_SLC22A1: Life Technologies and Expression Analysis (LTEA) Assay for solute carrier (SLC22A1) using HepaRG (AID 2283524); conditions: mRNA level, 48 h; actives raise or lower the signal
How it was run: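 Differentiated human HepaRG cells in serum-free induction medium, exposed 48 h in duplicate to 8-point half-log series from 100 µM top in 0.5% DMSO. SLC22A1 mRNA by TaqMan qRT-PCR normalized to ACTB, GAPDH, POLR2A; bidirectional fit versus DMSO.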

[2] = read-out: Pyruvate Dehydrogenase Kinase 4 (PDK4), PDK4 (gene 5166); experiment: LTEA_HepaRG_PDK4: Life Technologies and Expression Analysis (LTEA) Assay for Pyruvate Dehydrogenase Kinase 4 (PDK4) using HepaRG (AID 2283525); conditions: mRNA level, 48 h; actives raise or lower the signal
How it was run: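 HepaRG cells plated 48 h, then switched to serum-free induction medium and exposed in duplicate for 48 h to 8 half-log concentrations from 100 uM in 0.5% DMSO. PDK4 mRNA measured by qRT-PCR, normalized to ACTB, GAPDH and POLR2A; bidirectional fit versus DMSO.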

[3] = read-out: NAD(P)H dehydrogenase [quinone] 1 (NQO1), NQO1 (gene 1728); experiment: LTEA_HepaRG_NQO1: Life Technologies and Expression Analysis (LTEA) Assay for NAD(P)H dehydrogenase [quinone] 1 (NQO1) using HepaRG (AID 2283526); conditions: mRNA level, 48 h; actives raise or lower the signal
How it was run: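 Human HepaRG hepatic cells received chemicals for 48 h in serum-free induction medium with 0.5% DMSO, up to 100 uM. Expression was assessed by TaqMan qRT-PCR against housekeeping controls and fitted bidirectionally against DMSO.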

[4] = read-out: Nuclear factor erythroid 2-related factor 2 (Homo sapiens) (UniProt Q16236); experiment: LTEA_HepaRG_NFE2L2: Life Technologies and Expression Analysis (LTEA) Assay for Nuclear factor erythroid 2-related factor 2 (NFE2L2) Transcription Factor using HepaRG (AID 2283527); conditions: mRNA level, 48 h; actives raise or lower the signal;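 also: TaqMan qRT-PCR transcript level normalised to ACTB GAPDH and POLR2A housekeeping genes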
How it was run: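 Differentiated human HepaRG cells, serum-free induction medium, exposed 48 h in duplicate to eight half-log concentrations up to 100 uM in 0.5% DMSO. NFE2L2 mRNA by Fluidigm TaqMan qRT-PCR, normalised to ACTB, GAPDH, POLR2A; bidirectional change versus DMSO.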

[5] = read-out: succinate dehydrogenase complex iron sulfur subunit B (SDHB), SDHB (gene 6390); experiment: LTEA_HepaRG_SDHB: Life Technologies and Expression Analysis (LTEA) Assay for succinate dehydrogenase complex iron sulfur subunit B (SDHB) using HepaRG (AID 2283528); conditions: mRNA level, 48 h; actives raise or lower the signal
How it was run: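 HepaRG, 48 h exposure, 8-pt half-log series from 100 uM in 0.5% DMSO, duplicates. Readout: SDHB mRNA by Fluidigm qRT-PCR vs housekeeping genes; bidirectional fit relative to DMSO.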

[6] = read-out: Signal transducer and activator of transcription 3 (Homo sapiens) (UniProt P40763); experiment: LTEA_HepaRG_STAT3: Life Technologies and Expression Analysis (LTEA) Assay for Signal transducer and activator of transcription (STAT3) using HepaRG (AID 2283529); conditions: mRNA level, 48 h; actives raise or lower the signal
How it was run: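 Differentiated HepaRG cells, serum-free induction medium, dosed 48 h in duplicate, 8 half-log concentrations from 100 uM in 0.5% DMSO. STAT3 mRNA by qRT-PCR, normalised to ACTB, GAPDH, POLR2A; bidirectional fit versus DMSO.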

[7] = read-out: sulfotransferase 2A1 (SULT2A1), SULT2A1 (gene 6822); experiment: LTEA_HepaRG_SULT2A1: Life Technologies and Expression Analysis (LTEA) Assay for sulfotransferase 2A1 (SULT2A1) using HepaRG (AID 2283531); conditions: mRNA level, 48 h; actives raise or lower the signal
How it was run: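 Transcript levels of SULT2A1, quantified by qRT-PCR and normalized to three housekeeping genes, serve as the readout. Human HepaRG cultures receive test chemicals for 48 h at up to 100 uM in half-log steps, with 0.5% DMSO vehicle.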

[8] = read-out: Transforming Growth Factor (TGFA), TGFA (gene 7039); experiment: LTEA_HepaRG_TGFA: Life Technologies and Expression Analysis (LTEA) Assay for Transforming Growth Factor (TGFA) using HepaRG (AID 2283532); conditions: mRNA level, 48 h; actives raise or lower the signal
How it was run: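 Differentiated HepaRG cells exposed 48 hours in serum-free induction medium, 0.5% DMSO vehicle, 8-point half-log series from 100 uM, in duplicate. TGFA mRNA by TaqMan qRT-PCR, normalised to ACTB, GAPDH, POLR2A; bidirectional fit versus DMSO.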

[9] = read-out: Transforming Growth Factor (TGFB1), TGFB1 (gene 7040); experiment: LTEA_HepaRG_TGFB1: Life Technologies and Expression Analysis (LTEA) Assay for Transforming Growth Factor (TGFB1) Transporter using HepaRG (AID 2283533); conditions: mRNA level, 48 h; actives raise or lower the signal
How it was run: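 HepaRG, 48 h post-plating, switched to serum-free induction medium; chemicals 100 uM top, half-log, 8 pts, 0.5% DMSO, dup; 48 h exposure; RNA → Fluidigm TaqMan qRT-PCR; norm ACTB/GAPDH/POLR2A; bidirectional fit vs DMSO.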

[10] = read-out: TIMP1, TIMP1 (gene 7076); experiment: LTEA_HepaRG_TIMP1: Life Technologies and Expression Analysis (LTEA) Assay for TIMP1 using HepaRG (AID 2283534); conditions: mRNA level, 48 h; actives raise or lower the signal;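 also: TaqMan qRT-PCR signal normalized to ACTB GAPDH and POLR2A housekeeping genes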
How it was run: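 Readout is TIMP1 mRNA level measured by qRT-PCR and normalized to three housekeeping genes. Human HepaRG cells were treated for 48 h in duplicate at eight concentrations up to 100 uM (0.5% DMSO); gain or loss fitted against DMSO.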

[11] = read-out: Tumor necrosis factor receptor 1 (TNFRSF1A), TNFRSF1A (gene 7132); experiment: LTEA_HepaRG_TNFRSF1A: Life Technologies and Expression Analysis (LTEA) Assay for Tumor necrosis factor receptor 1 (TNFRSF1A) using HepaRG (AID 2283535); conditions: mRNA level, 48 h; actives raise or lower the signal
How it was run: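 Read-out is TNFRSF1A transcript level by TaqMan qRT-PCR, normalized to three housekeeping genes, scored as gain or loss of signal versus 0.5% DMSO. Human HepaRG cells received test chemicals for 48 h at up to 100 uM (half-log series).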

[12] = read-out: Thyroid Hormone Responsive (THRSP), THRSP (gene 7069); experiment: LTEA_HepaRG_THRSP: Life Technologies and Expression Analysis (LTEA) Assay for Thyroid Hormone Responsive (THRSP) using HepaRG (AID 2283536); conditions: mRNA level, 48 h; actives raise or lower the signal
How it was run: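 Differentiated HepaRG cells treated 48 h in serum-free induction medium with 8 half-log concentrations up to 100 uM (0.5% DMSO), duplicates. THRSP mRNA by TaqMan qRT-PCR normalised to ACTB, GAPDH, POLR2A; bidirectional fit versus DMSO.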

[13] = read-out: UDP glucuronosyltransferase (UGT1A1), UGT1A1 (gene 54658); experiment: LTEA_HepaRG_UGT1A1: Life Technologies and Expression Analysis (LTEA) Assay for UDP glucuronosyltransferase (UGT1A1) using HepaRG (AID 2283538); conditions: mRNA level, 48 h; actives raise or lower the signal
How it was run: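 Human liver HepaRG cultures receive test chemical for 48 h, up to 100 uM in 0.5% DMSO, with phenobarbital induction controls. UGT1A1 mRNA is measured by qRT-PCR and normalized to ACTB, GAPDH and POLR2A.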

[14] = read-out: UDP glucuronosyltransferase (UGT1A6), UGT1A6 (gene 54578); experiment: LTEA_HepaRG_UGT1A6: Life Technologies and Expression Analysis (LTEA) Assay for UDP glucuronosyltransferase (UGT1A6) using HepaRG (AID 2283539); conditions: mRNA level, 48 h; actives raise or lower the signal
How it was run: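 HepaRG, 48 h post-plating switch to serum-free induction medium; chemical 48 h, 100 uM top, half-log x8, duplicate, 0.5% DMSO. Phenobarbital 1mM induction control. UGT1A6 mRNA by TaqMan qRT-PCR; gain/loss fit vs DMSO.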

[15] = read-out: X-box binding protein 1 (XBP1), XBP1 (gene 7494); experiment: LTEA_HepaRG_XBP1: Life Technologies and Expression Analysis (LTEA) Assay for X-box binding protein 1 (XBP1) using HepaRG (AID 2283540); conditions: mRNA level, 48 h; actives raise or lower the signal
How it was run: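 Transcript levels of XBP1, measured by qRT-PCR and normalised to three housekeeping genes, were fitted bidirectionally relative to 0.5% DMSO controls. Human HepaRG cells received eight-point half-log dilutions from 100 uM for 48 h.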

[16] = ATG_XTT_Cytotoxicity: Cytotoxicity Assessment in the Attagene TRANS-FACTORIAL HepG2 Assay (AID 2283584; active = hit-call score of the fitted dose curve at least 0.9, where 1 is the maximum)
How it was run: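 Cells: human HepG2, transiently transfected with MRTU reporter constructs. Exposure 24 h. Readout: XTT, cell number. Baseline/neg ctrl DMSO; loss-of-signal scored.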

[17] = read-out: solute carrier (SLCO1B1), SLCO1B1 (gene 10599); experiment: LTEA_HepaRG_SLCO1B1: Life Technologies and Expression Analysis (LTEA) Assay for solute carrier (SLCO1B1) using HepaRG (AID 2283530); conditions: mRNA level, 48 h; actives raise or lower the signal
How it was run: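 HepaRG, serum-free induction medium, 48 h dosing, 8-pt half-log from 100 uM, 0.5% DMSO vehicle, duplicates. Readout: SLCO1B1 mRNA, qRT-PCR, ACTB/GAPDH/POLR2A normalization; up or down fit vs DMSO.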

[18] = read-out: Cellular tumor antigen p53 (Homo sapiens) (UniProt P04637); experiment: LTEA_HepaRG_TP53: Life Technologies and Expression Analysis (LTEA) Assay for Tumor Protein P53 (TP53) using HepaRG (AID 2283537); conditions: mRNA level, 48 h; actives raise or lower the signal
How it was run: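 HepaRG, 48 h exposure, top 100 uM, half-log 8-point, 0.5% DMSO vehicle, duplicates. Read: TP53 mRNA by TaqMan qRT-PCR, normalised to ACTB/GAPDH/POLR2A; bidirectional fit vs DMSO.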

[19] = TOX21_p53_BLA_p2_viability: Viability Assessment in the Tox21 HCT-116 p53 Agonism Beta-lactamase Assay, Phase 2 (AID 2283591; active = hit-call score of the fitted dose curve at least 0.9, where 1 is the maximum;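 also: compound exposure lasted 16 h at 37 °C; actives lower the ATP signal meaning cytotoxicity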)
How it was run: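 HCT116 p53-bla cells, 4000/well, dosed after 5 h plating (217-fold dilution of DMSO stocks) and incubated 16 h at 37C. Viability taken as cellular ATP by CellTiter-Glo luminescence after 30 min RT; signal loss marks cytotoxicity.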

[20] = LTEA_HepaRG_LDH_cytotoxicity: Cytotoxicity Assessment in the Life Technologies and Expression Analysis (LTEA) Assay (AID 2283563; active = hit-call score of the fitted dose curve at least 0.9, where 1 is the maximum)
How it was run: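 Cells were thawed and plated for 48 h. Medium was then replaced with serum-free induction medium. Chemicals (8 half-log points, maximum 100 uM, 0.5% DMSO) were added in duplicate for 48 h, after which spent medium was assayed for LDH.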

Signal transducer and activator of transcription 3 (Homo sapiens), sequence (P40763 whole entry, looked up): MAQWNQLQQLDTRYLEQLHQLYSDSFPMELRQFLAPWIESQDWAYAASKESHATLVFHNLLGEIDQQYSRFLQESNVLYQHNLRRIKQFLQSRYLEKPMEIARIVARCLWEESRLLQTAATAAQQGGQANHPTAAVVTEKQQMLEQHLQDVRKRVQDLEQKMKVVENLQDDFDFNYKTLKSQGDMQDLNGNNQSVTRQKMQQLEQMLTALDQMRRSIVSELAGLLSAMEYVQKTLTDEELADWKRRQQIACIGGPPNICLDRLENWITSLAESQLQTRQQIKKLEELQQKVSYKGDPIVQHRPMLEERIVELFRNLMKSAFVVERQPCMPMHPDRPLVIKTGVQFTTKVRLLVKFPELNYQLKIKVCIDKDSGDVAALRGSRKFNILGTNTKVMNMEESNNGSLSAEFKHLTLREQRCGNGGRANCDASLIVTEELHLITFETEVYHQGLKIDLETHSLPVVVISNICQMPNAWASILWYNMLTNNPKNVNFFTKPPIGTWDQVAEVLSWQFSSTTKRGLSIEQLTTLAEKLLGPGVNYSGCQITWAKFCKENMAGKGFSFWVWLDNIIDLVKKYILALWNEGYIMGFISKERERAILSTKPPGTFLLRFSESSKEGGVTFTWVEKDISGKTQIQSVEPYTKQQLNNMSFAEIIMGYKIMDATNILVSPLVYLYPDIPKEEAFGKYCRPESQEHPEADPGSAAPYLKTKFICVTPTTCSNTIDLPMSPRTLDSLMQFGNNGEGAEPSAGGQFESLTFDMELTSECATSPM
Nuclear factor erythroid 2-related factor 2 (Homo sapiens), sequence (Q16236 whole entry, looked up): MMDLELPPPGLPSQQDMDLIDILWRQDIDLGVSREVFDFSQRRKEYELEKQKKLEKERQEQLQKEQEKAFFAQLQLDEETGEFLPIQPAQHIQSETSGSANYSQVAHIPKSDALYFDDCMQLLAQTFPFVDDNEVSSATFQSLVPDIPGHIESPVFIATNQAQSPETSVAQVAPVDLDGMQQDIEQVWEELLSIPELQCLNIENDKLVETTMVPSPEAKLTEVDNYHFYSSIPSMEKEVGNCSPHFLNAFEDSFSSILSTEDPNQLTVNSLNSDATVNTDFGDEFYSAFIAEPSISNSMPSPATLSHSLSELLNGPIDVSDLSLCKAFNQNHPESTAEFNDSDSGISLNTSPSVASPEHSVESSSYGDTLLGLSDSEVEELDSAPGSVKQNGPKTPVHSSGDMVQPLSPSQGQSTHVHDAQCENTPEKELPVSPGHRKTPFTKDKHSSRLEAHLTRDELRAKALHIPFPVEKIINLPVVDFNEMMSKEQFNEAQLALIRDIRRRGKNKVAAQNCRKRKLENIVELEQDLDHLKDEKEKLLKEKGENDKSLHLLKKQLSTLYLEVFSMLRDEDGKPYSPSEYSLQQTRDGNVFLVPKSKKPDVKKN
Cellular tumor antigen p53 (Homo sapiens), sequence (P04637 whole entry, looked up): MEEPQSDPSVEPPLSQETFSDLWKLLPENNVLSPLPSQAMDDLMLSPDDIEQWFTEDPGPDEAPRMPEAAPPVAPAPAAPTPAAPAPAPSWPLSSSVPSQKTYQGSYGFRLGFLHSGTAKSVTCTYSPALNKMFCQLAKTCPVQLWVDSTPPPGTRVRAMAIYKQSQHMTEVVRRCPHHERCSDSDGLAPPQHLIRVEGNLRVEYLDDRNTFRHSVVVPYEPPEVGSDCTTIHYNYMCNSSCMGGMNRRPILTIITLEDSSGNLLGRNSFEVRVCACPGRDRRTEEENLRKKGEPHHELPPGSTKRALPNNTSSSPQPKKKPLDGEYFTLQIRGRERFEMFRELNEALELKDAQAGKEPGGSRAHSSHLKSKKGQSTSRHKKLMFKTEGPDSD

## Cn1cnc2c1c(=O)[nH]c(=O)n2C
[1]
  outcome: inactive
[2]
  outcome: inactive
[3]
  outcome: inactive
[4]
  outcome: inactive
[5]
  outcome: inactive
[6]
  outcome: inactive
[7]
  outcome: inactive
[8]
  outcome: inactive
[9]
  outcome: inactive
[10]
  outcome: inactive
[11]
  outcome: inactive
[12]
  outcome: inactive
[13]
  outcome: inactive
[14]
  outcome: inactive
[15]
  outcome: inactive
[16]
  outcome: inactive

## NC(=Nc1ccccc1)Nc1ccccc1
[1]
  outcome: inactive
[2]
  outcome: inactive
[3]
  outcome: inactive
[4]
  outcome: inactive
[6]
  outcome: inactive
[17]
  outcome: inactive
[7]
  outcome: inactive
[8]
  outcome: inactive
[9]
  outcome: inactive
[10]
  outcome: inactive
[11]
  outcome: inactive
[12]
  AC50: 12.8 µM (active)
[18]
  outcome: inactive
[13]
  outcome: inactive
[14]
  outcome: inactive
[15]
  outcome: inactive
[19]
  outcome: inactive

## Cc1cn([C@H]2C=C[C@@H](CO)O2)c(=O)[nH]c1=O
[1]
  outcome: inactive
[2]
  outcome: inactive
[3]
  outcome: inactive
[4]
  outcome: inactive
[5]
  outcome: inactive
[6]
  outcome: inactive
[7]
  outcome: inactive
[8]
  outcome: inactive
[9]
  outcome: inactive
[10]
  outcome: inactive
[13]
  outcome: inactive
[14]
  outcome: inactive
[15]
  outcome: inactive
[20]
  outcome: inactive
[16]
  outcome: inactive

## O=C1NC(=O)C(c2ccccc2)(c2ccccc2)N1
[1]
  outcome: inactive
[2]
  outcome: inactive
[3]
  outcome: inactive
[4]
  outcome: inactive
[5]
  outcome: inactive
[6]
  outcome: inactive
[7]
  AC50: 50 µM (active)
[8]
  outcome: inactive
[9]
  outcome: inactive
[10]
  outcome: inactive
[11]
  outcome: inactive
[12]
  outcome: inactive
[13]
  AC50: 19.3 µM (active)
[14]
  outcome: inactive
[15]
  outcome: inactive
[16]
  outcome: inactive
